# Source: PubChem BioAssay AID1159580 (chemical genetic matrix, 2015)
# “And” between values parts separate entries of the source, which are not always exact repeats. Equal entries are not always repeated. The whole screen tested about 5,500 compounds, of which about 2,000 (36%) were called active. About 18% were inconclusive and are not listed. The list shows a part of the results. Unmarked numbers belong to inactive results. Rule as the data show it: active = normalized growth mostly below about 0.91 (no sharp cut-off); inconclusive = no clear call, values can overlap the other calls; inactive = mostly above about 0.92.
# Assay: chemical genetic growth profiling, strain panel (AID 1159580);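 also: tested at 20 µM; growth read once vehicle control cultures reached saturation at 30 °C; 1 = growth at the plate median or of vehicle wells; lower values mean less growth of the strain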
# Conditions: S. cerevisiae deletion strains, growth OD
smiles,measurement,setting,value
CCOc1ccc(/C=C(\C)[N+](=O)[O-])cc1OC,normalized growth,"locus YAL013W, strain DEP1, hits give low values",0.525 (active)
same,normalized growth,"locus YAR019C, strain CDC15, hits give low values",0.976
same,normalized growth,"locus YBL105C, strain PKC1, hits give low values",0.975
same,normalized growth,"locus YBR135W, strain CKS1, hits give low values",0.97
same,normalized growth,"locus YBR136W, strain MEC1, hits give low values",0.973
same,normalized growth,"locus YBR160W, strain CDC28, hits give low values",0.971
same,normalized growth,"locus YBR229C, strain ROT2, hits give low values",0.25 (active)
same,normalized growth,"locus YDL017W, strain CDC7, hits give low values",0.97
same,normalized growth,"locus YDL028C, strain MPS1, hits give low values",0.973
same,normalized growth,"locus YDL101C, strain DUN1, hits give low values",0.426 (active)
same,normalized growth,"locus YDL108W, strain KIN28, hits give low values",0.979
same,normalized growth,"locus YDL132W, strain cdc53, hits give low values",0.991
same,normalized growth,"locus YDL134C, strain PPH21, hits give low values",0.106 (active)
same,normalized growth,"locus YDL214C, strain PRR2, hits give low values",0.471 (active)
same,normalized growth,"locus YDR052C, strain DBF4, hits give low values",0.984
same,normalized growth,"locus YDR054C, strain cdc34, hits give low values",0.978
same,normalized growth,"locus YDR226W, strain ADK1, hits give low values",0.97
same,normalized growth,"locus YDR477W, strain SNF1, hits give low values",0.516 (active)
same,normalized growth,"locus YEL061C, strain CIN8, hits give low values",0.22 (active)
same,normalized growth,"locus YER123W, strain YCK3, hits give low values",0.232 (active)
same,normalized growth,"locus YER133W, strain GLC7, hits give low values",0.482 (active)
same,normalized growth,"locus YFL009W, strain cdc4, hits give low values",0.98
same,normalized growth,"locus YFL029C, strain CAK1, hits give low values",0.97
same,normalized growth,"locus YFR003C, strain YPI1, hits give low values",0.978
same,normalized growth,"locus YFR019W, strain FAB1, hits give low values",0.284 (active)
same,normalized growth,"locus YFR028C, strain CDC14, hits give low values",0.974
same,normalized growth,"locus YGR040W, strain KSS1, hits give low values",0.478 (active)
same,normalized growth,"locus YGR052W, strain FMP48, hits give low values",0.382 (active)
same,normalized growth,"locus YGR078C, strain PAC10, hits give low values",0.437 (active)
same,normalized growth,"locus YGR092W, strain DBF2, hits give low values",0.226 (active)
same,normalized growth,"locus YHR030C, strain SLT2, hits give low values",0.0845 (active) and 0.197 (active)
same,normalized growth,"locus YHR079C, strain IRE1, hits give low values",0.313 (active)
same,normalized growth,"locus YHR082C, strain KSP1, hits give low values",0.429 (active)
same,normalized growth,"locus YHR087W, strain rtc3, hits give low values",0.401 (active)
same,normalized growth,"locus YHR205W, strain SCH9, hits give low values",0.57 (active)
same,normalized growth,"locus YIL147C, strain SLN1, hits give low values",0.973
same,normalized growth,"locus YJL095W, strain BCK1, hits give low values",0.269 (active)
same,normalized growth,"locus YJL128C, strain PBS2, hits give low values",0.964
same,normalized growth,"locus YJL157C, strain FAR1, hits give low values",0.46 (active)
same,normalized growth,"locus YJL187C, strain SWE1, hits give low values",0.434 (active)
same,normalized growth,"locus YJR016C, strain ILV3, hits give low values",0.985
same,normalized growth,"locus YJR043C, strain POL32, hits give low values",0.602 (active)
same,normalized growth,"locus YJR066W, strain TOR1 (second series), hits give low values",0.126 (active)
same,normalized growth,"locus YJR066W, strain TOR1, hits give low values",0.257 (active)
same,normalized growth,"locus YJR075W, strain HOC1, hits give low values",0.178 (active)
same,normalized growth,"locus YKL048C, strain ELM1, hits give low values",0.534 (active)
same,normalized growth,"locus YKL067W, strain YNK1, hits give low values",0.458 (active)
same,normalized growth,"locus YKL101W, strain HSL1, hits give low values",0.393 (active)
